# FLuc modulator = firefly luciferase modulation, counter-screen for miR-21 project. P08659. purified FLuc, Km substrates, luminescence inhibition. Potency, µM (top dose mostly 57.5 µM), without a hit: at the top dose activity change, negative = inhibition, hits mostly inhibitors. hit rate 6.9% among 360,000. AID 588342;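 further: plate controls were vehicle for no effect and reference inhibitor for full effect; nearly all actives have a fitted effect of over 55% in size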
# Target sequence (P08659 whole entry, looked up): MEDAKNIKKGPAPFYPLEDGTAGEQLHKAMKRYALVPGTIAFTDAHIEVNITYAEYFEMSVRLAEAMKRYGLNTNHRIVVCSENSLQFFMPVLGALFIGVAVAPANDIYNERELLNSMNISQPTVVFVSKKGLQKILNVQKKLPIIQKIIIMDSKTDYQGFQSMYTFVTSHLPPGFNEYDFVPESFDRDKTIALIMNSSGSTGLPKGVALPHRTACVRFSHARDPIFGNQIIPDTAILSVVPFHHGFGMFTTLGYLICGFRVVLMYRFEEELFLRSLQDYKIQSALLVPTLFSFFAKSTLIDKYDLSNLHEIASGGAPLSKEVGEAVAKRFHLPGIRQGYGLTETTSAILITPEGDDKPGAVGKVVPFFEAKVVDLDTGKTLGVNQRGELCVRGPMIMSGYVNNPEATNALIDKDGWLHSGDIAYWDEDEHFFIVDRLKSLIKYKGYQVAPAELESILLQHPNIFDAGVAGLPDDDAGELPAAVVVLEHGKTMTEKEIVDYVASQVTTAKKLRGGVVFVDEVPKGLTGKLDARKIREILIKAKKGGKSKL
#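 Biochemical qHTS of compounds, final roughly 60 µM downward over six points, against 10 nM purified firefly luciferase using Km concentrations of substrates (10 uM D-luciferin, 10 uM ATP) in Tris acetate pH 7.5 buffer; luminescence output.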
# NPC1 promoter act = NPC1 promoter activation; Huh7 NPC1 promoter luciferase reporter, 24 h; Potency, µM (titrated, usually from 9.22 µM), for inactives: at the top dose activation, most hits filed as activators; hit rate 2.4% among 320,000; AID 485313; further: % of control where 0% means no effect; nearly all actives have a fitted effect of over 60% in size
#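 Luciferase expression driven by the NPC1 promoter was measured in stably transfected Huh7 cells after a 24 h compound incubation, using a luciferase reagent and a luminescence read.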
# ELG1 genotox = genotoxicity induction in ELG1-luciferase HEK293T cells | hit rate 1.3% among 330,000 | Potency, µM (series often up to 46 µM), for the others: top-dose activity change, positive = activation, hits mostly activators | HEK293T ELG1-luciferase reporter, luminescence, 16 h; further: % of control where 0% means no effect; nearly all actives have a fitted effect of over 60% in size
#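 HEK293T cells expressing luciferase-tagged ELG1 were treated with compound or DMSO for 16 hr at 37°C. Luciferase activity was then read after 30 min with ONE-Glo at room temperature; rising signal flags genetic stress.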
# Rab9 promoter act = activates the Rab9 promoter. Huh7 Rab9 promoter-luciferase reporter, luminescence, 24 h. Potency, µM (highest dose often 9.22 µM), inactives show at the highest dose activation, negative = inhibition, most hits filed as activators. hit rate 2.8% among 320,000; further: % of control where 0% means no effect; nearly all actives have a fitted effect of over 60% in size
#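 Cell-based reporter: Huh7 stable for Rab9 promoter-driven luciferase, plated in reduced-serum medium with 10% FBS at 1500 cells/well, compound-treated 24 h at 37 °C, luminescence read after 10 min reagent.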
# ELG1 DNA repair = blocks ELG1-dependent DNA repair in HEK293T cells; HEK293T ELG1-luciferase reporter, luminescence, 16 h; DNA damage induced by 5-fluorouridine; Potency, µM (titrated, usually from 46.1 µM), for the others: at the top dose activity change, negative = inhibition, most hits filed as inhibitors; hit rate 2.3% among 330,000; further: on the % scale 0 is the no-effect control and ±100 the full control effect; nearly all actives have a fitted effect of over 55% in size
#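 5-Fluorouridine DNA damage + compound/DMSO, 2,000 cells/well, 16 h, 37 °C/5% CO2. ONE-Glo, 30 min RT, luminescence. Readout = decrease in reporter signal.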
# SMN2 splice up = SMN2 splice variant enhancement | hit rate 2.8% among 210,000 | HEK293 SMN2-luciferase splicing reporter, luminescence, 30-36 h | AID 1458 | Potency, µM (top dose mostly 46.1 µM), for the others: at the highest dose activity change, positive = activation, usual class: activators; further: % of control where 0% means no effect; nearly all actives have a fitted effect of over 55% in size
#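 HEK293 cells carry an SMN2 minigene-luciferase reporter in which exon 7 inclusion puts luciferase in frame. Cells were seeded at 2000 cells/well, attached for 10-12 hours, then exposed to compounds for 30-36 hours at 37C before ONE-Glo luminescence.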
# * marks the source's active call; other numbers are inactive results; u = inconclusive; x = no result given; [ ] = remark or other dose. Sampled rows, rich in hits. Any-hit rate of the full collection: about 9.2%. The call rests on the fitted dose curve; in most records, active means well fitted curve in the direction sought with a large enough effect; inconclusive means small, poorly fitted or top-dose-only effect, or another doubt; inactive means no such curve, though single readings can be large; an effect the other way counts as inactive or inconclusive. Potency means the concentration at half of the fitted maximal effect.
SMILES,FLuc modulator,NPC1 promoter act,ELG1 genotox,Rab9 promoter act,ELG1 DNA repair,SMN2 splice up
COC(=O)C1=C(c2ccc(F)cc2OCc2ccccc2)C[C@@H]2CC[C@H]1N2C(=O)NCc1ccc(N(C)C)cc1,2%,-2%,-8%,-4%,u,x
CC1CCN(CC(=O)c2ccc3c(c2)OCCO3)CC1,11µM*,u,u,u,u,13µM*
Cc1ccc(CSc2ncccc2C(=O)O)cc1,17µM*,-1%,u,1%,u,u
COc1ccc(NC(=O)CSc2nc(-c3ccco3)cc(C(F)(F)F)n2)cc1OC,3%,x,x,x,x,-48%
CNC(=O)Oc1ccccc1OC(C)C,x,x,x,x,x,-3%
Nc1ccc(N=Nc2ccccc2)cc1,u,27%,u,u,u,25%
CCOc1ccc2nc(N=Nc3c(O)[nH]c(=S)[nH]c3=O)sc2c1,19µM*,-4%,-6%,-1%,-1%,3%
C[C@H](CN(C)C)C(C#N)(c1ccccc1)c1ccccc1,x,x,x,x,x,-7%[9.22 µM]
CCOc1ccc2nc(NC(=O)c3cccn(Cc4ccccc4C)c3=O)sc2c1,15µM*,x,x,x,x,x
COC(=O)C1=C(c2ccccc2OCc2ccccc2)C[C@@H]2CC[C@H]1N2C(=O)NCc1ccc(N(C)C)cc1,8%,-2%,-4%,-8%,16µM*,x
CCC(=NCCc1c[nH]c2ccccc12)c1c(O)n(C)c(=O)n(C)c1=O,-2%,-8%,-10%,-17%,16µM*,-74%
NCCc1c[nH]c2ccc(OC(=O)C(=O)O)cc12,x,x,x,x,x,-30%[9.22 µM]
C[C@H]1C2C=C[C@H]1[C@@H](C(=O)O)[C@@H]2c1c2ccc(=O)c(O)c-2oc2c(O)c(O)ccc12,x,x,x,x,x,-3%[9.22 µM]
Cc1ccc(-c2nc3ccccc3c(=O)n2-c2ccncc2)cc1,-1%,-1%,0%,10%,-3%,-8%
O=C(O)c1ccccc1Nc1cccc(C(F)(F)F)c1,15µM*,1%,0%,-11%,-3%,-25%
CNC(=O)[C@@H]1C[C@H]1[C@@H](NP(=O)(c1ccccc1)c1ccccc1)c1ccccc1,x,x,x,x,x,13µM*
CN(C)CS/C(N)=N/[C@H](O)C(Cl)(Cl)Cl,x,x,x,x,x,11%[9.22 µM]
CCCCCn1c(N)c(C(=O)NCc2cccs2)c2nc3ccccc3nc21,2%,-7%,0%,8%,u,-12%
Cc1cccc(N2C(=O)NC(=O)/C(=C/c3ccc(-c4ccc(C(=O)O)c(Cl)c4)o3)C2=O)c1,6µM*,-6%,10%,-2%,10%,13%
O=C1NC(=O)N(CCNc2ncc(C(F)(F)F)cc2Cl)C(=O)C1/C=N/OCc1c(F)cccc1Cl (centres undefined),-5%,-4%,1%,-1%,-29%,-44%
CSCC[C@@H](N)P(C)(=O)O,x,x,x,x,x,-3%[9.22 µM]
COc1ccc(CCn2c(O)c(C=Nc3ccccc3F)c(=O)[nH]c2=O)cc1OC,1%,-5%,-1%,-1%,3%,x
Fc1cccc(F)c1-c1nc(-c2ccc(Cl)cc2)no1,5.4µM*,4µM*,u,2.8µM*,u,x
CCCCCCOC(=O)c1ccccc1N,17µM*,1%,u,-4%,u,22%
Cc1ccc(NS(=O)(=O)c2ccc(OCC(=O)N3CCN(C)CC3)cc2)cc1,1%,-3%,-1%,0%,4%,x
SMILES,FLuc modulator,NPC1 promoter act,ELG1 genotox,Rab9 promoter act,ELG1 DNA repair,SMN2 splice up
O=C(NC1CC1)c1cn(Cc2ccccc2)nc1-c1ccccc1,4%,1%,-1%,0%,8%,x
C=C(CO)CC1CC(O)[C@]2(C)OC3CC4OC5C[C@]6(C)O[C@]7(C)CCC8OC9C[C@]%10(C)OC%11C(C)=CC(=O)OC%11CC%10OC9C[C@@H](C)C8OC7CC6O[C@]5(C)C/C=C\C4OC3CC2O1 (some centres undefined),1%,-3%,-11%,-11%,-20%,x
COc1ccc(/C=C2\C(=O)NC(=O)N(Cc3ccccc3)C2=O)c(OC)c1OC,-20%,3%,6%,0%,22%,7%
c1ccc2c(c1)CCCC2,x,x,x,x,x,0%
O=C(Nc1cccc(C(F)(F)F)c1)C1CCCN1S(=O)(=O)c1cccc2nsnc12 (centres undefined),-1%,x,x,x,x,-62%
Cc1ccc(C(=O)Nc2nc3ccccc3[nH]2)cc1,0.095µM*,0.56µM*,u,0.63µM*,u,x
C[C@@H]1O[C@@H](O[C@H]2C[C@@H](O)[C@]3(CO)[C@@H]4C(CC[C@]3(O)C2)[C@@]2(O)CC[C@H]([C@@H]3COC(=O)C3)[C@@]2(C)C[C@H]4O)[C@H](O)[C@H](O)[C@H]1O (some centres undefined),x,-34%[46.1 µM],x,-43%[46.1 µM],x,x
CCN(CC)c1ccc(/C=C2\C(=O)NC(=S)N(C)C2=O)o1,9.5µM*,1.4µM*,21µM*,1.3µM*,u,x
CN[C@H](Cc1ccccc1)c1cccc(OC)c1O,x,x,x,x,x,-20%[9.22 µM]
Cc1ccc(OP(=O)(Oc2ccc(C)cc2)N2C=Cc3ccccc3[C@H]2C#N)cc1,x,x,x,x,x,-11%[9.22 µM]
CC(=O)C1=NOC(CNc2ncc(C(F)(F)F)cc2Cl)C1 (centres undefined),27µM*,18%,u,u,u,18%
N#CCCn1cc(C(=O)Nc2ccc([N+](=O)[O-])cc2)c(-c2ccc3c(c2)OCCO3)n1,1%,0%,-2%,-7%,u,u
CCC(=O)Nc1ccc(C(=O)OCc2ccccc2Cl)cc1,19µM*,u,15%,u,u,-14%
CC(c1nccs1)N(C)C(=O)c1cn(Cc2cccc3ccccc23)nn1 (centres undefined),u,u,14%,u,u,x
Nc1c2c(nc3ccccc13)CCN(Cc1ccccc1)C2,24µM*,12%,-4%,-3%,0%,x
CC(=O)OC(C)(C)/C=C/C(=O)[C@](C)(O)[C@H]1[C@H](O)C[C@@]2(C)[C@@H]3CC=C4[C@H](C[C@H](O)C(=O)C4(C)C)[C@]3(C)C(=O)C[C@]12C,10%,-34%,-11%,-42%,5.2µM*,-87%
CC(=O)Nc1ccc(S(=O)(=O)N2CCSC2c2ccc(C)cc2)cc1 (centres undefined),1%,2%,-19%,4%,16µM*,-58%
Cc1ccc(Cn2cc(C=O)c(-c3ccc(C)cc3)n2)cc1,17µM*,25%,u,u,u,u
C[C@@H]1C[C@@H]([C@H](O)CC2CC(=O)NC(=O)C2)C(=O)[C@@H](C)C1,0%,-36%,-5%,-4%,0.29µM*,-43%
Cc1ccc(/C=C2\C(=O)NC(=S)N(c3ccccc3F)C2=O)s1,u,-5%,-18%,-4%,23µM*,5%
CC1(C)CCC(C)(C)c2c1ccc(O)c2Cc1c(O)ccc2c1C(C)(C)CCC2(C)C,x,x,x,x,x,-7%[9.22 µM]
CCCCOC(=O)c1ccccc1N,x,x,x,x,x,-6%
Cl/C=C/CCl,x,x,x,x,x,-12%
